From PubChem BioAssay come the findings set out here.

The structures appear in SMILES notation. Active and inactive are the calls of the source.

The test system of assay [1] is Plasmodium falciparum Sir2 (PF13_0152, Sir2A). The experiment in a line: Plasmodium falciparum Sir2A binding compounds – biochemical, small-molecule microarray, 635 nm fluorescence, primary screen (AID 1098).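 Further: score merges spot fluorescence intensity with its signal-to-noise ratio.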 The note with it: fluorescence 635 nm, higher = more signal.
Assay [2] is described as follows: probe aDKK1 binding to arrayed compounds – biochemical, biotinylated probe, 635/667 nm fluorescence, primary screen (AID 1099).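 Further: score merges 667nm spot fluorescence with signal to noise across triplicate slides.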 The note with it: small-molecule microarray, higher = more signal.
Assay [3] can be described thus: probe aCHRDL2 binding to arrayed compounds – biochemical, biotinylated probe, 635/667 nm fluorescence, primary screen (AID 1100). The note with it: small-molecule microarray, higher = more signal.
Assay [4] can be described thus: change in splice reporter luminescence, either direction, cell-based, HEK293, spliceosome inhibition project, primary screen (AID 1101).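 Further: HEK293 cells carrying a splicing-competent luciferase reporter gene; test concentration not given here.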 The note with it: HEK293 splicing luciferase reporter, 24 h, higher = more signal, called active from +8 up or from −8 down.
Assay [5] deals with Fibroblast growth factor 10 (Homo sapiens) (UniProt O15520). The assay is described as follows: compounds binding fibroblast growth factor 10 – biochemical, small-molecule microarray, 635 nm fluorescence, primary screen (AID 1102). The following applies: FGF10 binding, fluorescence 635 nm, higher = more signal.
Chain of Fibroblast growth factor 10 (Homo sapiens) (O15520 whole entry, looked up): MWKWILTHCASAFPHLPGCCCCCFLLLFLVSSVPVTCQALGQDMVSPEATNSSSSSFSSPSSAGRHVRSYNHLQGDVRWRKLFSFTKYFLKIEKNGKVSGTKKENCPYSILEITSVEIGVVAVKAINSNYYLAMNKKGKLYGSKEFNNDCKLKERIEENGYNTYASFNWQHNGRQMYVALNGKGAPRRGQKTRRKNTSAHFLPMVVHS
The subject of assay [6] is glycogen synthase kinase-3 (GSK3A per assay name; protocol says GSK3B). The assay is described as follows: compounds binding glycogen synthase kinase-3 – biochemical, small-molecule microarray, 635 nm fluorescence, GSK3A, primary screen (AID 1103). Further: the record names both GSK3A and GSK3B. The following applies: fluorescence 635 nm, higher = more signal.
Assay [7] deals with Epidermal growth factor receptor (Homo sapiens) (UniProt P00533). The assay is described as follows: compounds binding epidermal growth factor receptor – biochemical, small-molecule microarray, 635 nm fluorescence, primary screen (AID 1104).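 Further: score merges 667 nm emission intensity with spot signal to noise over triplicate slides.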 The note with it: EGFR binding, higher = more signal.
Chain of Epidermal growth factor receptor (Homo sapiens) (P00533 whole entry, looked up): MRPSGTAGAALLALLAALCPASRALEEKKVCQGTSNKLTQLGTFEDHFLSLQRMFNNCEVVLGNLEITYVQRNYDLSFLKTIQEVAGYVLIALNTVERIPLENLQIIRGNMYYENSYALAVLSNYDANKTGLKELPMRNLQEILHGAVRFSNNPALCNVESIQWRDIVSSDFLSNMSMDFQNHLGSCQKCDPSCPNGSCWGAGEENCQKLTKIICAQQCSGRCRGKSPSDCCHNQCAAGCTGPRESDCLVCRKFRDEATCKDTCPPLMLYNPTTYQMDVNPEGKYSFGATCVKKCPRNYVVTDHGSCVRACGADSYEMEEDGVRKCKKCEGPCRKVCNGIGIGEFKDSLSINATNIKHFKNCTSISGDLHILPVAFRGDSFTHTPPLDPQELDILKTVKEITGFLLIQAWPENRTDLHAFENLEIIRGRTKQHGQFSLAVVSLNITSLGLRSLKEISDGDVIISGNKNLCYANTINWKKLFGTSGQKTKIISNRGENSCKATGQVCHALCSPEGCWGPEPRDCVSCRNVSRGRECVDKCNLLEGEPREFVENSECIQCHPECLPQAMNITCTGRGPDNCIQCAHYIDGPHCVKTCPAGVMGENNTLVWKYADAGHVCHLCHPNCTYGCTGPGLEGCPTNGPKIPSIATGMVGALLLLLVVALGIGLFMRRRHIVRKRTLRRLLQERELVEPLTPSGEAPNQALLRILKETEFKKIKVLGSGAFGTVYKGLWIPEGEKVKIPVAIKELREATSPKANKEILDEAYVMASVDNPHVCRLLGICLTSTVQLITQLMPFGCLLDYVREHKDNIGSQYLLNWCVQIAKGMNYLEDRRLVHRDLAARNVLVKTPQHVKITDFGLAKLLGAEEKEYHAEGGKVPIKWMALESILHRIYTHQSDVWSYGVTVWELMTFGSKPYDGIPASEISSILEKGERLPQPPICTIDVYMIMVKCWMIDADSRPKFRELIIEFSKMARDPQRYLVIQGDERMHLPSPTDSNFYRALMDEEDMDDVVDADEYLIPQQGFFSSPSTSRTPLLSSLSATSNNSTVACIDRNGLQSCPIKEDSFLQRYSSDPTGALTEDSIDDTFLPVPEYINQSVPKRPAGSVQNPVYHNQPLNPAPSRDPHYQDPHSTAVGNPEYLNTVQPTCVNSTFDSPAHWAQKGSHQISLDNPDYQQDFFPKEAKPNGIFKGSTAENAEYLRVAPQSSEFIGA
Assay [8] concerns the target Follistatin-related protein 3 (Homo sapiens) (UniProt O95633). The assay is described as follows: compounds binding follistatin-related protein 3 – biochemical, small-molecule microarray, 635 nm fluorescence, primary screen (AID 1105).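 Further: score merges emission near 667 nm and signal to noise per printed spot across three slides.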 The note with it: FSTL3 binding, higher = more signal.
The target of assay [9] is Dickkopf-related protein 1 (Homo sapiens) (UniProt O94907). The assay is described as follows: small molecules binding DKK1 protein – biochemical, small-molecule microarray, 635 nm fluorescence scan, primary screen (AID 1106).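 Further: score merges emission near 667 nm with signal to noise over three replicate slides.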 The following applies: higher = more signal.
Chain of Dickkopf-related protein 1 (Homo sapiens) (O94907 whole entry, looked up): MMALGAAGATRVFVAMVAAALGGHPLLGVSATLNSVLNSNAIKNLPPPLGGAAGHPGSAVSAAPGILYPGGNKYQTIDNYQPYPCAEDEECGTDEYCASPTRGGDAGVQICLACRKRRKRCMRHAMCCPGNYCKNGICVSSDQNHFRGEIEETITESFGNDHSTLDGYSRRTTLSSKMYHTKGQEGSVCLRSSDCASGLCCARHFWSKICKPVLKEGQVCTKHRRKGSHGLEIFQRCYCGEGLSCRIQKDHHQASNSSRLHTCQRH
For assay [10], the system named is Inhibin beta A chain (activin A). The assay is described as follows: small molecules binding activin A – biochemical, small-molecule microarray, 635 nm fluorescence scan, primary screen (AID 1107).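 Further: mouse activin A protein probed at 4.33 µg/mL on printed slides; score merges bound-protein fluorescence near 667 nm with spot signal-to-noise.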 The following applies: INHBA, higher = more signal.
In assay [11] the test system is Human papillomavirus type 1a protein E7 (residues 44-93). The assay is described as follows: small molecules binding HPV E7 44-93 – biochemical, small-molecule microarray, residues 44-93, 635 nm fluorescence, primary screen (AID 1108).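 Further: E7 fragment applied at 1 µg/mL in TBST for 1 h at 4 C; score combines spot fluorescence with its signal to noise ratio.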 The note with it: fluorescence 635 nm, higher = more signal.
A short description of assay [12]: hepatitis C replication reporter changes, two-sided – Huh7 cells, luciferase reporter, HCV replication inhibitor project, primary screen (AID 1109).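 Further: huh7 hepatoma cells harbouring a luciferase neomycin HCV replicon reporter; luciferase luminescence as measure of HCV replicon replication; test concentration not given here.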 The note with it: Huh7 HCV replicon luciferase reporter, 48 h; higher = more signal. On the technique in general: A reporter such as luciferase makes a cellular process visible.
In assay [13] the target is Left-right determination factor 2 (Homo sapiens) (UniProt O00292). The assay is described as follows: small molecules binding LEFTY2 protein – biochemical, small-molecule microarray, 635 nm fluorescence scan, primary screen (AID 1110). The following applies: higher = more signal.
Chain of Left-right determination factor 2 (Homo sapiens) (O00292 whole entry, looked up): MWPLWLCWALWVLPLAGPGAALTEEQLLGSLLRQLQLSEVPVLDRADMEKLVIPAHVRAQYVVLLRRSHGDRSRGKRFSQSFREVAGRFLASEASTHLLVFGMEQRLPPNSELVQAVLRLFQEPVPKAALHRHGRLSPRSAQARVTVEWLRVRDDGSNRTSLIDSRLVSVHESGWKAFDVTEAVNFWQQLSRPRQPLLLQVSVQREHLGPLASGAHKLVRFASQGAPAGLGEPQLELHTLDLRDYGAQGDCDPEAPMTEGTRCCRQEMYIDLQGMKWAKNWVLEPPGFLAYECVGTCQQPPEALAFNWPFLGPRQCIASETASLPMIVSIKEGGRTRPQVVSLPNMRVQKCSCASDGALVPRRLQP
For assay [14], the target named is Calmodulin-1 (Homo sapiens) (UniProt P0DP23). The experiment in a line: small molecules binding calmodulin-1 with EGTA – biochemical, small-molecule microarray, Cy5-labelled CALM1, profiling panel (AID 1111).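 Further: labelled calmodulin applied in Tris saline Tween buffer holding calcium plus EGTA and DTT.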 The following applies: Cy5-CALM1 binding fluorescence, higher = more signal.
The target is the same in assay [15]. The experiment in a line: small molecules binding Ca-loaded calmodulin-1 – biochemical, small-molecule microarray, Cy5-labelled CALM1, plus calcium, artefact control for SMM control-protein annotation, profiling panel (AID 1112).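 Further: score merges spot fluorescence with signal to noise from triplicate slides.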 The following applies: Cy5-CALM1 binding fluorescence, higher = more signal.
Assay [16] is described as follows: probe aWnt5a binding to arrayed compounds – biochemical, biotinylated probe, 635/667 nm fluorescence, primary screen (AID 1113).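 Further: score merges 667 nm fluorescence intensity with signal-to-noise per printed feature.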 The following applies: small-molecule microarray, higher = more signal.
The nature of assay [17]: probe aShh binding to arrayed compounds – biochemical, biotinylated probe, 635/667 nm fluorescence, primary screen (AID 1114).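 Further: probe is biotin-labelled aShh protein from a stem cell growth factor screen; measures binding of labelled protein to compounds printed on the slide; score merges feature fluorescence at 667 nm with signal-to-noise.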 The note with it: small-molecule microarray, higher = more signal.
Assay [18] in a line: probe aNog binding to arrayed compounds – biochemical, biotinylated probe, 635/667 nm fluorescence, primary screen (AID 1115).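 Further: probe is biotinylated aNog protein used at 0.15 µg/mL for 1 h at 4 C; z-score combines 667 nm fluorescence of each spot with its signal to noise.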 The note with it: small-molecule microarray, higher = more signal.
Assay [19] deals with Torsin-1A-interacting protein 1 (Homo sapiens) (UniProt Q5JTV8). The experiment in a line: compound microarray binding of lysate hLAP1 – cell lysate, small-molecule microarray, COS7 lysate, 635/667 nm fluorescence, primary screen (AID 1116). The note with it: 635 nm fluorescence, higher = more signal.
Chain of Torsin-1A-interacting protein 1 (Homo sapiens) (Q5JTV8 whole entry, looked up): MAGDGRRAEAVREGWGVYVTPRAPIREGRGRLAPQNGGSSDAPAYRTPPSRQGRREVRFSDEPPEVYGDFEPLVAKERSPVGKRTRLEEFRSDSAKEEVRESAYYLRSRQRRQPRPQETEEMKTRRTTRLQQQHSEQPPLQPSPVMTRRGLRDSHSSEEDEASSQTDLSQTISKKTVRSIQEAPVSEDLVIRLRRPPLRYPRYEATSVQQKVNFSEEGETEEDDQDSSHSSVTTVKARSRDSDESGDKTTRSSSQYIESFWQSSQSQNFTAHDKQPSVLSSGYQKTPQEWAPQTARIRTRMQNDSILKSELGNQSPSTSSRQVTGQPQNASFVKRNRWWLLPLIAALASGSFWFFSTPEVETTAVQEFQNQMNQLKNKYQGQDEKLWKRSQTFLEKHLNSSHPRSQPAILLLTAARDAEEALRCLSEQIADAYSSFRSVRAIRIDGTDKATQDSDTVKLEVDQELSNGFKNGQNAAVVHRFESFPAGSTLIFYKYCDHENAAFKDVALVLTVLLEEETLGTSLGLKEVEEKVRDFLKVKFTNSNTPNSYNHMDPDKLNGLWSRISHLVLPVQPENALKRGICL
Assay [20] deals with Alpha-bungarotoxin (Bungarus multicinctus) (UniProt P60615). The experiment in a line: compounds binding labelled alpha-BTX control protein – biochemical, small-molecule microarray, Alexa647 label, 635/667 nm fluorescence, artefact control for SMM control protein annotation, profiling panel (AID 1117). The note with it: alpha-BTX-A647 binding fluorescence, higher = more signal.
Chain of Alpha-bungarotoxin (Bungarus multicinctus) (P60615 whole entry, looked up): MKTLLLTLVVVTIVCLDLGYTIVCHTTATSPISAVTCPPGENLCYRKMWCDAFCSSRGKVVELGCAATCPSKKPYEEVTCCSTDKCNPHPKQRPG

Chain of Follistatin-related protein 3 (Homo sapiens) (O95633 whole entry, looked up): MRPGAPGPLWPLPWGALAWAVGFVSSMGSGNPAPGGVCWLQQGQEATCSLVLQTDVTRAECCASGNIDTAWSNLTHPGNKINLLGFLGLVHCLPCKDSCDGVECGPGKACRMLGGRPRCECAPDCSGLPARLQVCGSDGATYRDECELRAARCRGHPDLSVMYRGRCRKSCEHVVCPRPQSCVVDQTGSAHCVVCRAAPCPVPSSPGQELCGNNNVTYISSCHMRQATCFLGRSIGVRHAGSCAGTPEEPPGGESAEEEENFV

For `CC1CC/C=C\[C@H]2OC34C=CCN(C(C)(C)C)C(=O)[C@H]3N(C(CO)C(C)C)C(=O)[C@@H]4C2C(=O)O1` (stereo not given in full), the composite z-score in assay [1] was 0.337; in assay [2], -0.193; in [3], -0.347; in assay [5] it was 0.352; in assay [6], 0.156; in assay [7], -0.33. Besides, the composite z-score in assay [8] is 0.27; in [9], 0.391; in [10], 0.524; in assay [11], -1.26; in assay [13], 0.272; in assay [14], -0.745. Further, the composite z-score in assay [15] is -0.554; in [16] it was -0.0882; in assay [17], 0.0469; in assay [18], -0.316; in assay [19] it was 0.952; in [20] it was -0.62. Moreover, the z-score in assay [4] is 0.792 (inactive); in [12] it was 0.434.

As to `O=C1C2C=CC(C(O)c3ccc(I)cc3)N(Nc3ccccc3)C2C(=O)N1c1ccccc1` (stereo not given), the composite z-score in [1] amounted to 1.1; in assay [2] it was 1.06; in assay [3] it was 1.21; in assay [5], 0.455; in assay [6], 1.29; in assay [7], 0.0244. The composite z-score in assay [8] stood at 0.859; in assay [9] it was 0.263; in [10], 1.06; in assay [11] it was 0.898; in assay [13], 0.0988; in [14], 2.51. The composite z-score in assay [15] is 1.2; in assay [16], -0.0399; in assay [17], 0.184; in assay [18] it was 1.4; in assay [19], 1.83; in assay [20], 1.71. For the same compound, the z-score in assay [4] was 0.189 (inactive); in assay [12], 0.0376.

`C=CCC(OC(C)=O)[C@@H]1[C@@H](N(Cc2ccc(-c3ccccc3)cc2)C(=O)Cc2ccc(F)cc2)c2cc(OCCCO)ccc2N1C(=O)Cc1ccc2ccccc2c1` (stereo not given in full): the composite z-score in assay [1] is -0.261; in assay [2], -0.0697; in assay [3], 0.652; in assay [5], -0.13; in assay [6], -0.199; in assay [7], -0.113. Besides, the composite z-score in assay [8] is -0.507; in [9], -0.117; in assay [10], 1.3; in assay [11] it was -0.333; in assay [13] it was 0.0808; in assay [14] it was 1.07. Also, the composite z-score in assay [15] is 0.743; in assay [16], 0.0495; in assay [17], -0.153; in assay [18] it was 0.0335; in [19], 0.542; in assay [20], -0.0297. Besides, the values for the z-score in assay [4] and in [12] were -0.681 (inactive) and 0.482, respectively.

In the case of `CS(=O)(=O)CCOC(=O)C1=CC(CCCO)=CC(C2CC2)N(Cc2cccc(OC(F)(F)F)c2)C=C1C(=O)OCCS(C)(=O)=O` (stereo not given), the composite z-score was 1.09 in [1]; 0.0231 in [2]; -0.0768 in assay [3]; 0.039 in assay [5]; 0.306 in [6]; -0.0252 in assay [7]. In addition, the composite z-score in [8] is 0.054; in assay [9], -0.325; in [10], 0.911; in assay [11], 1.3; in [13], -0.022; in [14], 0.238. Also, the composite z-score is 0.478 in assay [15]; -0.0643 in assay [16]; -0.0243 in [17]; 0.576 in assay [18]; 1.9 in [19]; 0.0358 in [20]. In addition, the z-score is 0.155 (inactive) in assay [4] and -1.63 in [12].

Take `CCOC(=O)C1=C[C@@H](C(C)(C)C)N(S(=O)(=O)c2ccc(C)cc2)[C@H]1c1ccccc1`: the composite z-score in assay [1] came to 0.104; in assay [2], 1.44; in assay [3] it was 1.22; in [5], 0.982; in assay [6], 1.29; in assay [7], 0.591. Also, the composite z-score stood at 1.26 in assay [8]; 0.743 in assay [9]; 0.556 in [10]; 0.834 in assay [11]; 0.561 in [13]; 1.99 in assay [14]. Further, the composite z-score was 0.838 in assay [15]; 0.0873 in assay [16]; 0.0469 in assay [17]; 0.109 in assay [18]; 1.26 in assay [19]; 1.11 in [20]. Further, the z-score in assay [4] was 1.07 (inactive); in assay [12], -2.05.

As to `O=c1cccc(-c2ccc(F)cc2)o1`, the composite z-score in assay [1] is 0.347; in assay [2], 0.328; in assay [3], -0.3; in assay [5], 0.948; in assay [6], 0.716; in assay [7], 0.444. Besides, the composite z-score in [8] was 0.74; in [9] it was 0.399; in assay [10] it was 0.457; in assay [11], -0.399; in [13] it was 0.55; in assay [14], -0.236. For the same compound, the composite z-score is -0.33 in assay [15]; -0.1 in assay [16]; 0.216 in [17]; 0.0416 in [18]; -0.184 in assay [19]; 0.241 in [20]. For the same compound, the z-score is 0.362 (inactive) in assay [4] and -0.228 in [12].
